Results from a collection of fitness landscapes (doi:10.1016/j.celrep.2020.107928).
Over roughly 81,000 sequences, “one-hybrid fitness for binding NBS DNA” has its median near -0.1; the highest 2% begin near 0.36. The list comes from a sample in which the highest values are over-represented; it also holds similar and randomly drawn sequences.

B1: Caulobacter ParB omega fusion; a variant is named by its letters at X, in order, B8GW30 (parent)
chain: MESVVVGEPGMSEGRRGLGRGLSALLGEVDAAPAQAPGEQLGGSREAPIEILQRNPDQPRRTFREEDLEDLSNSIREKGVLQPILVRPSPDTAGEYQIVAGERAWRAAQRAGLKTVPIMVRELDDLAVLEIGIIENVQRADLNVLEEALSYKVLMEKFERTQENIAQTIGKSXSHVANXMRLLXLPDEVQSYLVSGELTAXHARAIAAAADPVALAKQIIEGGLSVRETEALARKAPNLSAGKSKGGRPPRVKDTDTQALESDLSSVLGLDVSIDHRGSTGTLTITYATLEQLDDLCNRLTRGI

Variants of: B1
Test: one-hybrid fitness for binding NBS DNA (the Noc-binding site; scaled: cognate 1, non-cognate 0); higher = stronger binding
Details: with NBS DNA site
How it was run: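 Fitness is the rescaled log change in variant-to-wild-type read ratio, measured by Illumina sequencing of plasmids before and after bacterial one-hybrid selection. The scale puts cognate at 1 and non-cognate at 0. Selection of Caulobacter ParB libraries, four specificity codons randomised, took place in E. coli USO with a HIS3 reporter, site 19 bp from the promoter, over 48 hours at 37°C on M9-minus-histidine with 0.1 mM IPTG and 5 mM 3-AT.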

Row | Variant | one-hybrid fitness for binding NBS DNA
1 | GYHN | ≤ 0.2
2 | GMFV | ≤ 0.2
3 | GDMV | ≤ 0.2
4 | PAFV | ≤ 0.2
5 | GFQR | ≤ 0.2
6 | KNLN | ≤ 0.2
7 | QAKR | 0.982
8 | QIVR | 0.271
9 | QAKG | 0.313
10 | QAVR | 0.358
11 | QIIR | ≤ 0.2
12 | QIKR | 0.853
13 | SPHS | ≤ 0.2
14 | GILL | ≤ 0.2
15 | CSWG | ≤ 0.2
16 | VYLS | ≤ 0.2
17 | RVCP | ≤ 0.2
18 | RVCT | 0.433
19 | RVCN | ≤ 0.2
20 | RVCY | ≤ 0.2
21 | RVRS | 0.577
22 | RVCS | 0.444
23 | RVCR | 0.436
24 | RVCH | ≤ 0.2
25 | RVCD | ≤ 0.2
26 | RVYS | 0.351

Row | Variant | one-hybrid fitness for binding NBS DNA
27 | RVRN | ≤ 0.2
28 | RVCM | ≤ 0.2
29 | TIPT | ≤ 0.2
30 | LYLM | ≤ 0.2
31 | HSTN | ≤ 0.2
32 | QRVS | 0.561
33 | QCVS | 0.381
34 | QRKS | 0.778
35 | QSVS | 0.228
36 | QRKP | 0.404
37 | NRKS | ≤ 0.2
38 | DRKS | ≤ 0.2
39 | QPVS | 0.202
40 | ANSS | ≤ 0.2
41 | LCGR | ≤ 0.2
42 | TETQ | ≤ 0.2
43 | TNPC | ≤ 0.2
44 | YPLP | ≤ 0.2
45 | YFGS | ≤ 0.2
46 | QNIT | ≤ 0.2
47 | ATQS | ≤ 0.2
48 | NPLV | ≤ 0.2
49 | WWKR | 0.203
50 | QRVH | 0.387
51 | QRKH | 0.766
52 | QRVN | 0.259

Row | Variant | one-hybrid fitness for binding NBS DNA
53 | QRKN | 0.573
54 | QCKD | 0.337
55 | QRPH | ≤ 0.2
56 | QRVD | ≤ 0.2
57 | QPKH | ≤ 0.2
58 | QRKD | 0.377
59 | QRVP | ≤ 0.2
60 | EGSD | ≤ 0.2
61 | SHRM | ≤ 0.2
62 | SFTP | ≤ 0.2
63 | GMTV | ≤ 0.2
64 | AWKC | ≤ 0.2
65 | HLVG | ≤ 0.2
66 | QNYP | ≤ 0.2
67 | MSYR | ≤ 0.2
68 | KGQY | ≤ 0.2
69 | LHCR | ≤ 0.2
70 | RKVV | ≤ 0.2
71 | RPMF | ≤ 0.2
72 | YCQV | ≤ 0.2
73 | FVKY | ≤ 0.2
74 | QCHC | 0.238
75 | QSHM | ≤ 0.2
76 | QRHG | 0.403
77 | QCHM | ≤ 0.2
78 | QCHG | ≤ 0.2

Row | Variant | one-hybrid fitness for binding NBS DNA
79 | QRHQ | 0.431
80 | QSHQ | ≤ 0.2
81 | QRHC | 0.437
82 | QPHG | ≤ 0.2
83 | QRHM | 0.438
84 | QSHC | ≤ 0.2
85 | QCHQ | 0.269
86 | TMAD | ≤ 0.2
87 | KMQL | ≤ 0.2
88 | QRHD | 0.294
89 | QRHS | 0.718
90 | QPHH | ≤ 0.2
91 | QRHH | 0.61
92 | QCHH | 0.333
93 | QRHN | 0.437
94 | QRHI | 0.358
95 | QRHP | 0.303
96 | QRHF | 0.347
97 | ATVR | ≤ 0.2
98 | ASPP | ≤ 0.2
99 | AERS | ≤ 0.2
100 | AVLE | ≤ 0.2
101 | HTYV | ≤ 0.2
102 | WTPE | ≤ 0.2
103 | PKNM | ≤ 0.2
104 | VQKH | ≤ 0.2

Row | Variant | one-hybrid fitness for binding NBS DNA
105 | SIHM | ≤ 0.2
106 | DQIS | ≤ 0.2
107 | AINC | ≤ 0.2
108 | PFAM | ≤ 0.2
109 | REKR | 0.228
110 | RRKR | 0.929
111 | RRVR | 0.699
112 | ERKR | 0.275
113 | NEMS | ≤ 0.2
114 | SEDT | ≤ 0.2
115 | RTFF | ≤ 0.2
116 | RRDV | 0.223
117 | RRRV | 0.655
118 | RNYV | ≤ 0.2
119 | RRVV | 0.229
120 | RRYV | 0.254
121 | RNEV | 0.385
122 | RRNV | 0.456
123 | RCRV | 0.257
124 | RCEV | ≤ 0.2
125 | RCNV | ≤ 0.2
126 | RCKV | 0.23
127 | RRKV | 0.694
128 | AVRK | ≤ 0.2
129 | KHMG | ≤ 0.2
130 | LTMT | ≤ 0.2

Row | Variant | one-hybrid fitness for binding NBS DNA
131 | MTLT | ≤ 0.2
132 | VSMY | ≤ 0.2
133 | WPTG | ≤ 0.2
134 | TWNS | ≤ 0.2
135 | VPYS | ≤ 0.2
136 | QQKW | 0.382
137 | QQVW | ≤ 0.2
138 | QQFW | ≤ 0.2
139 | QQYW | ≤ 0.2
140 | QQRW | 0.373
141 | QQDW | ≤ 0.2
142 | PDLF | ≤ 0.2
143 | GASG | ≤ 0.2
144 | IEFV | ≤ 0.2
145 | HVSS | ≤ 0.2
146 | QTRQ | 0.581
147 | QRRQ | 0.496
148 | QCRQ | 0.527
149 | QRYQ | 0.35
150 | QHRQ | 0.33
151 | QSDQ | ≤ 0.2
152 | QSRQ | 0.413
153 | QTCQ | ≤ 0.2
